# Screens from PubChem BioAssay.
# An excerpt weighted towards active compounds, which were near 4.5% of everything screened.
# dFosB activator: enhances mouse delta FosB homodimer DNA binding; P13346; purified delta FosB, TAMRA-CDK5 oligo fluorescence polarization; percent of positive-control signal above neutral wells; activation, % at 25 µM; hit rate 0.99% among 340,000; AID 493131;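 active = mean activation above about 17%, with every replicate also reaching it, limit read from the data, passing the limit was not always enough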
# TPT1 inhibitor: C. albicans TPT1 enzyme inhibition. inhibition, % at 5 µM. hit rate 0.81% among 300,000. AID 1962. recombinant caTPT1, FP RNA substrate dephosphorylation;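 active = inhibition above the mean of all tested compounds plus 3 SD, set per screening campaign, cut at about 24% in these data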;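 note: plate controls were DMSO alone for no effect and ferristatin control at 100 nM for full effect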
# ZTA DNA inh: counter-screen for EBNA-1 inhibitors: inhibitors of Epstein-Barr virus ZTA; ZTA-DNA binding, fluorescence polarization; hit rate 0.15% among 320,000; inhibition, % at 11 µM; AID 2234; P03206; in the data active = inhibition above about 33%
# NR3A LBD binder: modulates the human NR3A ligand-binding domain | NR3A LBD differential scanning fluorimetry, Tm shift; 0% = protein alone, 100% = glycine-bound protein | hit rate 2.5% among 340,000 | AID 1259313 | Tm shift relative to glycine control, % at 25 µM;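 active = melting temperature shift of at least 10% of the positive control shift, at one fixed dose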
# EBNA-1 inh: blocks EBNA-1 binding to DNA; inhibition, % at 14.8 µM; hit rate 0.34% among 300,000; EBNA-1 DNA binding, fluorescence polarization; in the data active = inhibition above about 28%
# Rpn11 block: inhibitors of human proteasome Rpn11; O00487; inhibition, % at 20 µM; AID 588493; human 26S proteasome, Ub4-pepOG fluorescence polarization; 20S core pre-blocked with epoxomicin; hit rate 0.59% among 360,000;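 active = inhibition at 20 µM, scaled to each plate's controls, above about 33%, limit read from the data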
# Target sequence (O00487 whole entry, looked up): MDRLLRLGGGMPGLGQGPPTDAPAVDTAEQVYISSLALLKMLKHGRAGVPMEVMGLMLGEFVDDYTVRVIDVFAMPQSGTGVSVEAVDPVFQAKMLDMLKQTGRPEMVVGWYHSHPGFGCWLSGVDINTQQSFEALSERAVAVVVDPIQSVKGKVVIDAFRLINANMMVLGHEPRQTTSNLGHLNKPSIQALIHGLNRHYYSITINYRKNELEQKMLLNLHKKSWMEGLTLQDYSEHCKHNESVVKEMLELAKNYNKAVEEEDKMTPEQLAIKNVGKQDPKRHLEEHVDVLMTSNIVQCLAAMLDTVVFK
# The depositor's hits bear a star; / = not tested or not shown.
SMILES,dFosB activator,TPT1 inhibitor,ZTA DNA inh,NR3A LBD binder,EBNA-1 inh,Rpn11 block
O=C(COc1cc(Cl)c(Cl)cc1Cl)Nc1cccc(O)c1,-3,1,-11,18*,-1,-2
COCCn1c(=NC(C)=O)sc2cc([N+](=O)[O-])ccc21,3,-4,-6,27*,-9,5
Cc1oc2c(Cl)c(Cl)c(O)c(CN(C)C)c2c1C(=O)c1ccc(Cl)cc1,-11,/,/,-2,/,-8
COC(=O)CCN1CCC2CC1c1cc(-c3cccc(C)c3)ccc12 (stereo not given),-8,/,/,-2,/,1
Cc1cccc(C(=O)Nc2nnc(SCC(=O)Nc3ccc4c(c3)oc3ccccc34)s2)c1,2,1,1,76*,-2,-5
COc1ccc(Cc2nc3c4c(ncn3n2)Oc2ccc3ccccc3c2C4c2ccc(OC)c(OC)c2)cc1 (stereo not given),10,-2,-12,-1,9,-2
COc1ccc(NC(=O)c2ccccc2F)cc1Cl,5,8,5,30*,-5,2
COC(=O)c1ccc(NC(=S)NCCc2ccccc2C)cc1,-7,0,15,29*,10,-1
O=C(CCNC(=O)N1CC(=O)Nc2ccccc21)NCc1ccccc1Cl,/,/,/,/,/,0
O=C(Nc1ccncc1)Nc1cccc(Cl)c1,-8,0,-2,14*,3,2
O=C(Nc1ccc(NC(=O)c2cc3ccccc3o2)cc1)c1ccco1,1,-1,5,26*,5,2
Cc1ccc(N=C2SC(C(=O)Nc3ccc(OC(F)(F)F)cc3)C(N)=C2C(=O)Nc2c(C)cc(C)cc2C)cc1 (stereo not given),9,8,0,35*,5,2
Cc1cc(C2(c3ccc(O)c(C)c3)OC(=O)c3ccccc32)ccc1O,-3,1,-14,-7,-12,-2
O=C(N/N=C/c1ccc(Br)s1)c1ccncc1,-3,0,-6,-48,-11,-8
Cc1ccc(S(=O)(=O)ON2C(=O)c3ccccc3C2=O)c(C)c1,-9,2,7,22*,7,6
CCOC(=O)N1CCN(C(=O)c2cc3cc(Cl)ccc3[nH]2)CC1,-6,/,/,1,/,7
Oc1cccc(NC(=S)Nc2ccc(SC(F)F)cc2)c1,-13,6,-3,16*,-8,6
CCCc1c(C(=O)N/N=C/c2cccnc2)nnn1-c1nonc1N,16,-1,-11,32*,-14,-7
N#Cc1cc2ccccc2nc1SCC(=O)Nc1ccccc1N1CCOCC1,-6,5,-17,3,2,7
CC(=O)C1=CCC(c2ccccc2)N(S(=O)(=O)c2ccccc2C)C1 (stereo not given),/,/,/,/,/,-4
CCOC(=O)C1=C[C@@H](C(C)(C)C)N(S(=O)(=O)c2ccc(C)cc2)[C@H]1c1ccc(F)cc1,/,/,/,/,/,2
CCCOc1ccc(C(=O)Nn2c(C)nc3ccccc3c2=O)cc1,-1,-3,1,11*,0,1
Cc1cccc(OC(C)C(=O)N2CCCN(C)CC2)c1C (stereo not given),-5,1,-8,1,-3,7
N#Cc1ccccc1NC(=O)CN(Cc1ccccc1)Cc1ccccc1,-8,-1,2,16*,4,2
O=C(O)CS(=O)(=O)c1ccc(Oc2ccc(S(=O)(=O)CC(=O)O)cc2)cc1,/,2,10,11*,-4,/
SMILES,dFosB activator,TPT1 inhibitor,ZTA DNA inh,NR3A LBD binder,EBNA-1 inh,Rpn11 block
O=C(NNC(=O)c1cc(-c2ccc(Cl)cc2Cl)nc2ccccc12)Nc1ccccc1,12,-5,11,30*,4,-3
Cc1ccc(NS(=O)(=O)c2ccc3c(c2)CC(=O)N3)cc1C,-3,0,0,0,-5,2
COc1ccccc1/C=N/NC(=O)c1nnn(-c2nonc2N)c1-c1cccs1,-18,2,1,-9,-25,-10
CCc1cc2c(=O)n(CC(C)C)cnc2s1,3,-5,8,18*,-3,0
O=C1N=c2ccccc2=C1c1sc(Nc2cccc(O)c2)nc1O,-7,-3,-8,25*,-7,8
Clc1ccc2c(c1)nc1n2CCCC1,-6,-5,16,15*,5,-7
O=C(Cn1c(=O)cnc2ccccc21)Nc1ccccc1N1CCOCC1,-6,-3,0,1,-8,-2
COc1ccc(COCC(O)CN2CCN(S(=O)(=O)c3c(F)cccc3F)CC2)cc1OC (stereo not given),-5,/,/,0,/,0
C#CCOc1coc(COC(=O)c2ccccc2)cc1=O,-7,-3,6,0,2,5
O=C(CCNS(=O)(=O)c1ccc(Cl)cc1)N1CCCCCC1,-5,0,-1,11*,11,3
COc1cc(NC(=O)COC(=O)/C=C/c2ccc(OC)c(OC)c2)cc(OC)c1,-22,-4,-8,-5,2,-4
